Activity calls are given as the source filed them. Calls come from the whole dose curve; as a rule, active = well fitted curve in the direction sought with a large enough effect; inactive = no such curve, though single readings can be large or run the other way.
Target: Alpha-galactosidase (Coffea arabica) (UniProt Q42656)
Assay: Counterscreen for Glucocerebrosidase Inhibitors: qHTS Assay for Coffee Bean alpha-Galactosidase at pH 5.9 (AID 998);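 note: plate controls were uninhibited enzyme for no effect and no-enzyme basal signal for full effect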
Conditions: coffee bean alpha-galactosidase enzyme assay; series mostly up to 76.9 µM; activity, negative = inhibition: at the top concentration
How it was run: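 Green coffee bean enzyme (2 nM) with 4-methylumbelliferyl alpha-D-galactopyranoside (80 uM) in 50 mM citric acid, 0.005% Tween-20, pH 5.9, 20 min at room temperature; compounds 0.7 nM–77 uM. Stopped at pH 10, fluorescence Ex365/Em440; Hill-fit AC50.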

Alpha-galactosidase (Coffea arabica), sequence (Q42656 whole entry, looked up): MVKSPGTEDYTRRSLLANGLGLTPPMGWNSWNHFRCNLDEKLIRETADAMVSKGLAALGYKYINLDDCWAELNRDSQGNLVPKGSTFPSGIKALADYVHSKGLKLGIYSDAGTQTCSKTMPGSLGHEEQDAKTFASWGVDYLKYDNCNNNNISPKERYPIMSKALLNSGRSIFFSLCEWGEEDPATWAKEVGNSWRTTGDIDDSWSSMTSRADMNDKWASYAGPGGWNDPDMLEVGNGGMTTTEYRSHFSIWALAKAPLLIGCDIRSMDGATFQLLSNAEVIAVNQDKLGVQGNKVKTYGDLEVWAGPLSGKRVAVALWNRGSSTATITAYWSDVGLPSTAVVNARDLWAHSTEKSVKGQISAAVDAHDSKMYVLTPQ

Row | SMILES | activity, negative = inhibition
1 | CN1CCC(=C2c3ccccc3C=Cc3ccccc32)CC1 | -5.55% (inactive)
2 | CCCNC(=O)NS(=O)(=O)c1ccc(Cl)cc1 | -1.77% (inactive)
3 | Cn1ccc2cc3c(cc21)CCN3C(=O)Nc1cccnc1 | -2.52% (inactive)
4 | O=C(c1ccc(OCCN2CCCCC2)cc1)c1c(-c2ccc(O)cc2)sc2cc(O)ccc12 | -1.15% (inactive)
5 | CN1CCC[C@@H]1CCO[C@](C)(c1ccccc1)c1ccc(Cl)cc1 | -5.35% (inactive)
6 | CCCC(CCC)C(=O)O | -1.59% (inactive)
7 | N=c1nc(N2CCCCC2)cc(N)n1O | 0.512% (inactive)
8 | Cc1c(OCC(F)(F)F)ccnc1CS(=O)c1nc2ccccc2[nH]1 (configuration not stated) | -2.57% (inactive)
9 | CCN(CC)CCOC(=O)C1(C2CCCCC2)CCCCC1 | -4.15% (inactive)
10 | CC(C)[N+](C)(CCOC(=O)C1c2ccccc2Oc2ccccc21)C(C)C | -0.451% (inactive)
11 | CC(C)NCC(O)COc1cccc2[nH]ccc12 (configuration not stated) | 0.239% (inactive)
12 | COc1cc2c(c(OC)c1OC)-c1ccc(OC)c(=O)cc1[C@@H](NC(C)=O)CC2 | -0.899% (inactive)
13 | CN(C)CCCN1c2ccccc2Sc2ccc(Cl)cc21 | -4.62% (inactive)
14 | Cc1cn[nH]c1 | -0.991% (inactive)
15 | NC(=O)NO | 2.38% (inactive)
16 | C[C@](N)(Cc1ccc(O)c(O)c1)C(=O)O | -0.582% (inactive)
17 | CC(=O)CCCCn1c(=O)c2c(ncn2C)n(C)c1=O | 1.26% (inactive)
18 | NC12CC3CC(CC(C3)C1)C2 | 2.06% (inactive)
19 | O=c1n(CCCN2CCN(c3cccc(Cl)c3)CC2)nc2ccccn12 | 0.844% (inactive)
20 | CN(C)CCC=C1c2ccccc2CCc2ccccc21 | -3.82% (inactive)
21 | CCCN(CCC)CCc1cccc2c1CC(=O)N2 | -1.02% (inactive)
22 | Cc1cn([C@H]2C=C[C@@H](CO)O2)c(=O)[nH]c1=O | 2.02% (inactive)

— PubChem BioAssay (NCATS)
